Experimental data taken from the supplement of paper PMC8007513.
Counter-ions that a name gives are not always drawn. ± gives the standard error. Among all 1,300 compounds or so, about 130 (10%) showed an effect of 50% or more. The entries come from a sample that favours strong results as a whole.

System: Trichoderma virens ATCC 9645
Assay: growth yield (OD600) with compound + IPBC relative to untreated control; higher = less growth inhibition
Conditions: compound concentration: 100 uM, IPBC concentration: 200 ng/ml
Procedure, shortened: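 Trichoderma virens ATCC 9645 spores from 7-day potato dextrose agar plates were suspended in potato dextrose broth at 15,000 spores ml^−1. Aliquots of 100 μl with library compounds at 100 μM final, with or without a co-applied biocide at 200 ng ml^−1, were grown in 96-well plates at 30 °C. OD600 was read at 40 h and 72 h on a BioTek EL800. Growth is expressed relative to the control without either agent, as means of duplicate screens.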

Structure (SMILES)	growth yield (40 h) [%]	growth yield (72 h) [%]
CC(C)c1c(C(=O)Nc2ccccc2)c(-c2ccccc2)c(-c2ccc(F)cc2)n1CC[C@@H](O)C[C@@H](O)CC(=O)O [Atorvastatin] + CCCCNC(=O)OCC#CI [3-iodo-2-propynyl butylcarbamate (IPBC)]	69.3 ± 2.2	79.5 ± 1.3
CC(C)n1c(/C=C/C(O)CC(O)CC(=O)O)c(-c2ccc(F)cc2)c2ccccc21 (stereo not given) [Fluvastatin sodium salt] + CCCCNC(=O)OCC#CI [3-iodo-2-propynyl butylcarbamate (IPBC)]	13.8 ± 0.48	33.9 ± 0.52
CCOc1ccccc1OCC1CNCCO1 (stereo not given) [Viloxazine hydrochloride] + CCCCNC(=O)OCC#CI [3-iodo-2-propynyl butylcarbamate (IPBC)]	103 ± 19	102 ± 14
CO[C@H]1/C=C/O[C@@]2(C)Oc3c(C)c(O)c4c(O)c(c(/C=N/N5CCN(C)CC5)c(O)c4c3C2=O)NC(=O)/C(C)=C\C=C\[C@H](C)[C@H](O)[C@@H](C)[C@@H](O)[C@@H](C)[C@H](OC(C)=O)[C@@H]1C [Rifampicin] + CCCCNC(=O)OCC#CI [3-iodo-2-propynyl butylcarbamate (IPBC)]	89 ± 7	93.8 ± 3.6
Clc1ccccc1C(c1ccccc1)(c1ccccc1)n1ccnc1 [Clotrimazole] + CCCCNC(=O)OCC#CI [3-iodo-2-propynyl butylcarbamate (IPBC)]	5.08 ± 0.32	3.46 ± 0.1
O=C(O)C[C@H](O)C[C@H](O)/C=C/c1c(C2CC2)nc2ccccc2c1-c1ccc(F)cc1 [Pitavastatin calcium] + CCCCNC(=O)OCC#CI [3-iodo-2-propynyl butylcarbamate (IPBC)]	14 ± 2.2	39.4 ± 3.4
CC(O)(CS(=O)(=O)c1ccc(F)cc1)C(=O)Nc1ccc(C#N)c(C(F)(F)F)c1 (stereo not given) [Bicalutamide] + CCCCNC(=O)OCC#CI [3-iodo-2-propynyl butylcarbamate (IPBC)]	94 ± 12	97.5 ± 6.5
CCCCCN(C)CCC(O)(P(=O)(O)O)P(=O)(O)O [Ibandronate sodium] + CCCCNC(=O)OCC#CI [3-iodo-2-propynyl butylcarbamate (IPBC)]	87.84 ± 0.48	96.8 ± 0.94
Nc1nc(=O)c2nc(CNc3ccc(C(=O)N[C@@H](CCC(=O)O)C(=O)O)cc3)cnc2[nH]1 [Folic acid] + CCCCNC(=O)OCC#CI [3-iodo-2-propynyl butylcarbamate (IPBC)]	84.82 ± 0.32	91.03 ± 0.84
C#CCN(C)CCCOc1ccc(Cl)cc1Cl [Clorgyline hydrochloride] + CCCCNC(=O)OCC#CI [3-iodo-2-propynyl butylcarbamate (IPBC)]	60.36 ± 0.32	87.2 ± 2.2
CN1CCC2(C)c3cc(O)ccc3N(C)C12 (single isomer, unassigned; (-)) [(-)-Eseroline fumarate salt] + CCCCNC(=O)OCC#CI [3-iodo-2-propynyl butylcarbamate (IPBC)]	85 ± 4.9	90.6 ± 2.1
CNC(C)CCC=C(C)C (stereo not given) [Isometheptene mucate] + CCCCNC(=O)OCC#CI [3-iodo-2-propynyl butylcarbamate (IPBC)]	101 ± 16	101 ± 8.4
C[C@]12COC(=O)C[C@@H]1CC[C@@H]1[C@@H]2CC[C@@]2(C)[C@H]1CC[C@]2(C)O [Oxandrolone] + CCCCNC(=O)OCC#CI [3-iodo-2-propynyl butylcarbamate (IPBC)]	102.8 ± 0.79	101.8 ± 0.94
COc1ccc(CN2CCNCC2)c(OC)c1OC [Trimetazidine dihydrochloride] + CCCCNC(=O)OCC#CI [3-iodo-2-propynyl butylcarbamate (IPBC)]	85 ± 2.1	91.87 ± 0.42
COc1ccc(CCN)cc1OC [Homoveratrylamine] + CCCCNC(=O)OCC#CI [3-iodo-2-propynyl butylcarbamate (IPBC)]	89.3 ± 5.4	91.1 ± 6.4
C[C@@H](c1ncncc1F)[C@](O)(Cn1cncn1)c1ccc(F)cc1F [Voriconazole] + CCCCNC(=O)OCC#CI [3-iodo-2-propynyl butylcarbamate (IPBC)]	5.24 ± 0.16	4.09 ± 0.1
OC(Cn1cncn1)(Cn1cncn1)c1ccc(F)cc1F [Fluconazole] + CCCCNC(=O)OCC#CI [3-iodo-2-propynyl butylcarbamate (IPBC)]	57.7 ± 5.9	75.2 ± 8.5
C[C@@H]1[C@H](O)[C@@H](C)/C=C/C=C/C=C/C=C/C=C/C=C/C=C/[C@H](O[C@@H]2O[C@H](C)[C@@H](O)[C@H](N)[C@@H]2O)C[C@@H]2O[C@](O)(C[C@@H](O)C[C@@H](O)[C@H](O)CC[C@@H](O)C[C@@H](O)CC(=O)O[C@H]1C)C[C@H](O)[C@H]2C(=O)O [Amphotericin B] + CCCCNC(=O)OCC#CI [3-iodo-2-propynyl butylcarbamate (IPBC)]	37.3 ± 4.6	92.61 ± 0.73

Structure (SMILES)	growth yield (40 h) [%]	growth yield (72 h) [%]
CN[C@@H]1[C@@H](O)[C@@H](O[C@@H]2[C@@H](O)[C@H](O[C@H]3O[C@H](CN)CC[C@H]3N)[C@@H](N)C[C@H]2N)OC[C@]1(C)O.CN[C@@H]1[C@@H](O)[C@@H](O[C@@H]2[C@@H](O)[C@H](O[C@H]3O[C@H]([C@@H](C)N)CC[C@H]3N)[C@@H](N)C[C@H]2N)OC[C@]1(C)O.CN[C@@H]1[C@@H](O)[C@@H](O[C@@H]2[C@@H](O)[C@H](O[C@H]3O[C@H]([C@@H](C)NC)CC[C@H]3N)[C@@H](N)C[C@H]2N)OC[C@]1(C)O [Gentamicine sulfate] + CCCCNC(=O)OCC#CI [3-iodo-2-propynyl butylcarbamate (IPBC)]	98.3 ± 7.5	101 ± 4.4
CCC(C)(C)c1ccc(CC(C)CN2C[C@@H](C)O[C@@H](C)C2)cc1 (stereo not given in full) [Amorolfine hydrochloride] + CCCCNC(=O)OCC#CI [3-iodo-2-propynyl butylcarbamate (IPBC)]	3.97 ± 0.16	2.94 ± 0.21
CCN(CC)C(=O)Nc1ccc(OCC(O)CNC(C)(C)C)c(C(C)=O)c1 (stereo not given) [Celiprolol hydrochloride] + CCCCNC(=O)OCC#CI [3-iodo-2-propynyl butylcarbamate (IPBC)]	87 ± 5.7	92.2 ± 3.9
CCN1CCCC1CNC(=O)c1cc(S(N)(=O)=O)ccc1OC (stereo not given) [Sulpiride] + CCCCNC(=O)OCC#CI [3-iodo-2-propynyl butylcarbamate (IPBC)]	86.41 ± 0.32	90.3 ± 0.94
COc1cc([S+](C)[O-])ccc1-c1nc2cccnc2[nH]1 (stereo not given) [Sulmazole] + CCCCNC(=O)OCC#CI [3-iodo-2-propynyl butylcarbamate (IPBC)]	110 ± 9.8	107 ± 4.2
CC1OC(OC2/C=C/C=C/C=C/C=C/CC/C=C/C=C/[C@H](C)[C@@H](O)[C@@H](C)[C@H](C)OC(=O)CC(O)CC(O)CC(O)CCC(O)C(O)C[C@]3(O)CC(O)C(C(=O)O)C(C2)O3)C(O)C(N)C1O (stereo not given in full) [Nystatine] + CCCCNC(=O)OCC#CI [3-iodo-2-propynyl butylcarbamate (IPBC)]	50.5 ± 2.5	104 ± 2.3
C=CC[C@]1(O)CC[C@H]2[C@@H]3CCC4=CC(=O)CCC4=C3C=C[C@@]21C [Altrenogest] + CCCCNC(=O)OCC#CI [3-iodo-2-propynyl butylcarbamate (IPBC)]	96.6 ± 1.6	93.8 ± 2.3
CN1[C@@H]2CC[C@H]1C[C@@H](OC(c1ccccc1)c1ccccc1)C2 [Benztropine mesylate] + CCCCNC(=O)OCC#CI [3-iodo-2-propynyl butylcarbamate (IPBC)]	84.7 ± 2.1	96.1 ± 4.4
O=P(O)(O)C(O)(Cn1ccnc1)P(=O)(O)O [Zoledronic acid hydrate] + CCCCNC(=O)OCC#CI [3-iodo-2-propynyl butylcarbamate (IPBC)]	102 ± 6.3	105 ± 4.3
C[C@H](CCC(=O)O)[C@H]1CC[C@H]2[C@@H]3[C@@H](O)C[C@@H]4C[C@H](O)CC[C@]4(C)[C@H]3CC[C@]12C [Urosiol] + CCCCNC(=O)OCC#CI [3-iodo-2-propynyl butylcarbamate (IPBC)]	104 ± 12	99.7 ± 5.1
CC[N+](C)(CC)CCC[n+]1c(-c2ccccc2)c2cc(N)ccc2c2ccc(N)cc21 [Propidium iodide] + CCCCNC(=O)OCC#CI [3-iodo-2-propynyl butylcarbamate (IPBC)]	8.1 ± 5.6	12.7 ± 0.32
O=C(Cn1ccnc1[N+](=O)[O-])NCCO [Etanidazole] + CCCCNC(=O)OCC#CI [3-iodo-2-propynyl butylcarbamate (IPBC)]	91.3 ± 3.3	92.2 ± 3.9
Cc1oncc1C(=O)Nc1ccc(C(F)(F)F)cc1 [Leflunomide] + CCCCNC(=O)OCC#CI [3-iodo-2-propynyl butylcarbamate (IPBC)]	40.2 ± 3	82 ± 1.5
Clc1cccc(Cl)c1NC1=NCCN1 [Clonidine hydrochloride] + CCCCNC(=O)OCC#CI [3-iodo-2-propynyl butylcarbamate (IPBC)]	92.9 ± 5.6	99.2 ± 4.4
N[C@@H](C(=O)N[C@@H]1C(=O)N2C(C(=O)O)=C(Cl)CS[C@H]12)c1ccccc1 [Cefaclor hydrate] + CCCCNC(=O)OCC#CI [3-iodo-2-propynyl butylcarbamate (IPBC)]	92.9 ± 8.1	96.7 ± 4
Oc1cc(Cl)ccc1Oc1ccc(Cl)cc1Cl [Triclosan] + CCCCNC(=O)OCC#CI [3-iodo-2-propynyl butylcarbamate (IPBC)]	3.02 ± 0.16	2.2 ± 0.1
Cc1c(OCC(F)(F)F)ccnc1C[S+]([O-])c1nc2ccccc2[nH]1 (stereo not given) [Lansoprazole] + CCCCNC(=O)OCC#CI [3-iodo-2-propynyl butylcarbamate (IPBC)]	68.1 ± 2.1	91.87 ± 0.21
